Pf growth 48h: Primary qHTS for delayed death inhibitors of the malarial parasite plastid, 48 hour incubation; P. falciparum luciferase growth in erythrocytes, 48 h; Potency, µM (titrated, usually from 28.7 µM), without a hit: at the top dose activity change, negative = inhibition, actives largely listed as inhibitors; hit rate 5.9% among 310,000; further: potency means the concentration at half of the fitted maximal effect; on the % scale 0 is the no-effect control and ±100 the full control effect
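Cell-based growth assay: transgenic P. falciparum expressing firefly luciferase, cultured in red cells within RPMI 1640 containing 0.5% w/v Albumax, 24 mM bicarbonate and gentamycin. A drop in luciferase activity indicates inhibition.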
CHX counter: Cycloheximide Counterscreen for Small Molecule Inhibitors of Shiga Toxin. cell reporter, cycloheximide protein synthesis inhibition counterscreen. max response, %. hit rate 12% among 300,000; in the data active means max response mostly above about 13%, no sharp cut-off; inactive means mostly below about 14%; further: read at 38.3 µM for the half of the compounds with a filed dose; 0% is about no effect
HCMV antiviral: qHTS Assay for inhibitors of the human cytomegalovirus (HCMV) | activity change, negative = inhibition, % at 57.5 µM | AID 1259415, 2018 | hit rate 4.5% among 410,000 | HFF cells, HCMV-luciferase reporter, 72 h; stronger effect = lower value; in the data active means activity change below about -60%; inconclusive means no clear call, values can overlap the other calls; inactive means above about -39%; further: on the % scale 0 is the no-effect control and ±100 the full control effect
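Two-dose cell screen: HFF monolayers treated with compounds and infected with luciferase-expressing HCMV at 1 PFU/cell, 72 h at 37C, then lysed for luciferase measurement.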
Shiga toxin inh: A qHTS for Small Molecule Inhibitors of Shiga Toxin; hit rate 9.2% among 290,000; Vero cells, Shiga toxin protein synthesis inhibition reporter; AID 2315, 2010; inhibition, % at 38.7 µM; in the data active means inhibition mostly above about 28%, no sharp cut-off; inactive means mostly below about 43%; further: 0% is about no effect
Pf growth 96h: Primary qHTS for delayed death inhibitors of the malarial parasite plastid, 96 hour incubation; P. falciparum luciferase reporter growth, 96 h; Potency, µM (top dose mostly 28.7 µM), without a hit: at the top dose activity change, negative = inhibition, usual class: inhibitors; hit rate 6.9% among 320,000; further: potency means the concentration at half of the fitted maximal effect; on the % scale 0 is the no-effect control and ±100 the full control effect
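Erythrocytes infected with luciferase-expressing P. falciparum were dispensed at 2% hematocrit and 0.05% parasitemia (final), then incubated with compounds 96 hours at 37 C in 5% CO2. Luminescence after detection reagent addition reported growth.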
* = called active by the depositor; i = inactive; ? = inconclusive; / = not tested or not shown; + = active, no number. In the library only some 20% were active in any assay of this set; here they are far more common. Unless noted, the call rests on the fitted dose curve; in most records, active means well fitted inhibition curve with a large enough effect; inconclusive means small, poorly fitted or top-dose-only effect, or another doubt; inactive means no such curve, though single readings can be large or run the other way.

SMILES | Pf growth 48h | CHX counter | HCMV antiviral | Shiga toxin inh | Pf growth 96h
Cc1ccc(C)c(S(=O)(=O)c2nnn3c2nc(NC(C)C)c2sccc23)c1 | / | / | -69.9* | / | /
CC1CN(CCCCSc2ccc(Cl)cc2)CC(C)O1 (centres undefined) | -2.3% | -3.1 | -12.3 | / | 3.0%
Cc1ccc(C)c(S(=O)(=O)c2nnn3c2nc(Nc2ccc(C)c(C)c2)c2sccc23)c1 | / | / | 2.9 | / | /
COC(=O)c1ccc(COc2ccc(CNCc3ccc(Cl)cc3)cc2)cc1 | 35.9% | 34.1* | 58.0 | 43.1* | 94.7%
Cc1cc2cc(C=C(C#N)C#N)c(Cl)nc2cc1C | 31.4% | 25.2* | 77.9 | + | 6.5%
CCOc1ccc(NC(=O)Cn2c(=O)n(CC3CCC(C(=O)NCCc4ccccc4)CC3)c(=O)c3ccccc32)cc1 (centres undefined) | / | / | 17.1 | / | /
CCc1ccc(C(=O)CN(C#N)c2nc(C)cc(C)n2)cc1 | 0.0% | 3.9 | ? | 25.0 | ?
Cc1ccc(C2=CC(c3cccs3)n3nnnc3N2)cc1 (centres undefined) | 61.9% | 47.4* | 154.4 | 81.1 | 22.8%
O=C(Nc1ccc2c(c1)OCCO2)c1ccccc1F | / | 46.7* | 38.6 | 50.3* | ?
CC(C)Cc1ccc([C@@H](C)C(=O)NS(C)(=O)=O)cc1 | -2.0% | -7.0 | / | -2.2 | 10.7%
CCOc1ccc(CCNC(=O)Cn2c(C)c3cnn(-c4ccccc4)c(=O)c3c2C)cc1 | / | / | -12.4 | / | /
CCOC(=O)c1cccc(NC(=O)C2CCN(S(=O)(=O)c3ccc4c(c3)oc(=O)n4C)CC2)c1 | / | / | -103.3* | / | /
Cc1cccnc1NC(=O)C(C)N1C(=O)c2ccccc2C1=O (centres undefined) | 13.6% | 4.1 | -12.2 | 4.9 | 12.5%
Cc1ccc(C(=O)OCC(=O)N(CC(C)C)c2c(N)n(Cc3ccccc3)c(=O)[nH]c2=O)s1 | ? | -2.7 | 26.9 | -5.1 | -9.9%
Nc1c(-c2ccc(Cl)cc2)cnc2ncnn12 | ? | -2.3 | 63.8 | 23.0 | ?
COc1ccc(S(=O)(=O)NCC2CCCN(C(=O)c3ccccc3)C2)cc1 (centres undefined) | -22.7% | 6.8 | 8.8 | 28.7 | 8.7%
CCOC(=O)C1CCCN(S(=O)(=O)c2ccc3c(c2)oc(=O)n3C)C1 (centres undefined) | / | / | 7.1 | / | /
Cc1ccc(S(=O)(=O)Nc2ccccc2CNc2ccccn2)cc1 | 13.1µM* | 22.0* | -18.5 | 37.2* | 6.57µM*
O=C(Cn1cc(SCc2ccc(C(F)(F)F)cc2)c2ccccc21)N1CCOCC1 | / | / | -14.3 | / | /
Nc1nnc(/C=C/c2ccccc2Cl)s1 | 108.8% | 36.4* | 78.6 | 46.9* | 143.5%
Oc1c(CN2CCN(c3ccccc3)CC2)cc(Br)c2cccnc12 | 1.85µM* | -2.1 | -70.3* | 17.1 | ?
COc1cccc(/C=C/c2n[nH]c(=O)c(C#N)c2C)c1 | ? | 6.1 | -7.6 | -8.6 | ?
COCCNC(=O)C1(C)CCCN(Cc2ccc(OCc3ccccc3)cc2)C1 (centres undefined) | / | / | -17.6 | / | /
CC1(C)CC2(CC(c3ccc(F)cc3)c3ccc(O)cc3O2)NC(=S)N1 (centres undefined) | 2.33µM* | -2.7 | 0.0 | -7.0 | -16.5%
O=C(NCc1ccc(F)cc1)C(C(=O)NCc1ccc(F)cc1)c1ncc(C(F)(F)F)cc1Cl | -28.5% | 6.6 | 4.6 | 0.9 | ?
SMILES | Pf growth 48h | CHX counter | HCMV antiviral | Shiga toxin inh | Pf growth 96h
COCCCNC(=S)NNC(=O)Cn1nc(C)c(Br)c1C | 26.4% | -2.2 | -13.7 | -7.0 | 9.28µM*
CC12CC3CC(C)(C1)CC(C(=O)NCc1cccnc1)(C3)C2 | 51.9% | -1.3 | 3.6 | -17.7 | 3.7µM*
COCCn1c(C)cc(C(=O)COc2ccc(N(C)S(=O)(=O)c3ccc(C)cc3)cc2)c1C | 9.28µM* | / | -5.7 | / | ?
O=C(Nc1nc(-c2cc3ccccc3o2)cs1)c1ccc(S(=O)(=O)N2CCCC2)cc1 | -28.5% | -5.7 | -83.6* | 14.3 | 13.1µM*
Fc1ccc(COc2ccccc2C(=S)N2CCCC2)cc1 | -27.6% | 2.1 | -34.9 | 34.4 | -71.8%
Nc1ccn([C@@H]2O[C@H](C(=O)NCC(F)(F)F)[C@@H](O)[C@H]2O)c(=O)n1 | / | / | 8.5 | / | /
Cc1ccc(C(=O)N2CCC(Cc3ccccc3)CC2)cc1S(=O)(=O)N1CCOCC1 | ? | / | -5.0 | / | ?
O=C1CS/C(=N/N=C/c2ccncc2)N1 | ? | -2.0 | 7.2 | -1.1 | 14.7µM*

From PubChem BioAssay
